Assay results published in the supplement of paper PMC11732987, “Enantioselective OTUD7B fragment discovery through chemoproteomics screening and high-throughput optimisation” (Communications Chemistry, 2025).

What follows are compounds tested against T1, USP22 (UniProt Q9UPT9) (assay: log2 ratio of Biotin-Ahx-Ub-VS probe labelling (fragment/DMSO); higher = less target engagement (more negative = stronger competition), active = hit call of the paper (q ≤ 0.05, log2 ratio ≤ -1)). Settings: compound concentration: 200 uM; treatment time: 3 h.
T1 sequence (whole entry): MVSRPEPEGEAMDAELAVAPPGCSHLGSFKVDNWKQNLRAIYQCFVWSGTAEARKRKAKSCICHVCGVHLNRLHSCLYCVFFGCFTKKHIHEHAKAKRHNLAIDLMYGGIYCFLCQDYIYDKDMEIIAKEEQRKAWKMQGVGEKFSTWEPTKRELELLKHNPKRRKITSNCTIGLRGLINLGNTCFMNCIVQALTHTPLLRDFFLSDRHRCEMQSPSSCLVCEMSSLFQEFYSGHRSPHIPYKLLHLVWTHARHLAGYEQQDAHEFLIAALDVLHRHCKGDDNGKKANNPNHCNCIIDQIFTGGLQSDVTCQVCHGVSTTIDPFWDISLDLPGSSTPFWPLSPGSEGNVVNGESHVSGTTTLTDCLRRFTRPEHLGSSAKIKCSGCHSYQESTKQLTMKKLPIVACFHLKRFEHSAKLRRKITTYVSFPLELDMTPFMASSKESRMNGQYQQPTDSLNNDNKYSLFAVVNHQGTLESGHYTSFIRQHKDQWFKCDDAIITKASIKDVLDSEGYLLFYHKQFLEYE
Method: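 Competitive ABPP in HEK293T cell lysate. Lysates were treated with each chloroacetamide fragment at 200 µM for 3 h, then with Biotin-Ahx-Ub-VS (0.5 µM, 1 h), NeutrAvidin-enriched and analysed by diaPASEF LC-MS/MS. Protein LFQ was median-normalised; average log2 ratio is fragment/DMSO from an unpaired t-test (n=3 treated, n=44 DMSO). Hits: q ≤ 0.05, log2 ratio ≤ -1, unique peptides ≥ 2.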

log2 ratio of Biotin-Ahx-Ub-VS probe labelling, inactive:
Cl.Cn1cnc2cc(CNC(=O)CCl)ccc21 0.00285
NS(=O)(=O)c1ccc(Cl)c(NC(=O)CCl)c1 -0.46
COCC[C@@H](NC(=O)CCl)c1ccccc1 0.104
Cc1ccc(N2CCC(NC(=O)CCl)C2=O)cc1 (stereo not given) -0.233
Cc1n[nH]c(=O)c2c(NC(=O)CCl)oc(C)c12 -0.281
NC(=O)C1CCCCN1C(=O)CCl (stereo not given) 0.159
O=C(CCl)Nc1ccc(F)cc1Cl -0.0369
O=C(CCl)N1CCC(C(=O)N2CCCCCC2)CC1 -0.145
Cc1nc(CNC(=O)CCl)c2ccccn12.Cl 0.0129
Cl.O=C(CCl)N1CCCC(c2ncc[nH]2)C1 (stereo not given) 0.0588
Cc1ccc(-c2nnc(C)[nH]2)c(NC(=O)CCl)c1 0.0459
CCN(Cc1ccc(C#N)cc1F)C(=O)CCl -0.094
Cl.O=C(CCl)NC1(c2ncccn2)CCC1 0.221
O=C(CCl)Nc1nc(-c2cccs2)cs1 -0.167
Cc1nc(-c2cccc(NC(=O)CCl)c2)cs1 -0.0833
Cl.O=C(CCl)N[C@H]1C[C@@H](n2cccn2)C1 0.044
O=C(CCl)Nc1cccc2ncccc12 0.19
Cc1cccc(NC(=O)CCl)c1C -0.267
O=C(CCl)Nc1ccc(Cl)c(F)c1 -0.253
CN(CCC(O)c1ccc(Br)cc1)C(=O)CCl (stereo not given) -0.43
NC(=O)C1CCCN(C(=O)CCl)C1 (stereo not given) 0.245
O=C(CCl)N1CC=C(c2c[nH]c3ccccc23)CC1 -0.57
O=C(CCl)N1CCC(c2nc3ccccc3o2)CC1 -0.0192
Cl.Cn1nccc1C(NC(=O)CCl)c1ccccc1 (stereo not given) -0.153
COc1ccc(-c2csc(NC(=O)CCl)n2)cc1 -0.229
O=C(CCl)Nc1cccc(C(=O)N2CCSCC2)c1 -0.0474
COCC1C=CCCN1C(=O)CCl (stereo not given) -0.0428
Cc1ccc(N(C(=O)CCl)C2C=CS(=O)(=O)C2)cc1 (stereo not given) 0.0416
CC(NC(=O)CCl)c1cccc(Cl)c1 (stereo not given) -0.146
Cc1nc(CC2CCN(C(=O)CCl)CC2)no1 -0.386
Cc1nc(CN2CCCN(C(=O)CCl)CC2)no1.Cl 0.125
CC(NC(=O)CCl)c1csc(-c2ccccc2)n1.Cl (stereo not given) -0.723
O=C(CCl)N1CCOC2(CCC2)C1 0.184
CCCn1nccc1NC(=O)CCl 0.165
O=C(CCl)NCc1ccc2c(c1)OCO2 -0.126
O=C(CCl)NCc1ccc(N2CCOCC2)c(F)c1 -0.359
Cc1cccn2cc(CCNC(=O)CCl)nc12.Cl -0.0399
Cl.O=C(CCl)N1CCn2ncc(O)c2C1 -0.609
O=C(CCl)N1CCOC(CCc2ccccc2)C1 (stereo not given) -0.0816
O=C(CCl)N[C@H]1CC[C@@H](CO)CC1 -0.256
